Bioassay records (PubChem BioAssay)
The entries come from a sample that favours hits as a whole.
DUSP3 inh – blocks the human dual specificity phosphatase VHR1. recombinant VHR phosphatase, colorimetric substrate read-out. inhibition, % at 20 µM. 0.7% of 50,000 active. P51452; in the data active means inhibition above about 60%
Target sequence (P51452 whole entry, looked up): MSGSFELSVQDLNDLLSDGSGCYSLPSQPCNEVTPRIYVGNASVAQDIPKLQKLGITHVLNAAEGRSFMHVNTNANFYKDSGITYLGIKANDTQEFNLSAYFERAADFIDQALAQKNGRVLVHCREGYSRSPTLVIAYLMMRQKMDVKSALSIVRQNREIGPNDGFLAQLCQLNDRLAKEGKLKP
* hit, by the source's call.

COc1ccc(N/C=C(/C2=CC(=O)C=CC2=O)[N+](=O)[O-])cc1 was read as DUSP3 inh 16.3.
Screening O=C(/C=C/c1ccco1)Nc1cccc(F)c1 returned DUSP3 inh 14.0.
CCCOC(=O)c1c(-c2ccccc2)csc1N was read as DUSP3 inh -3.1.
Screening Cc1ccc(-c2csc(N)c2C(=O)OC(C)C)cc1 returned DUSP3 inh 51.9.
`CCOc1ccc(S(=O)(=O)N(CC(=O)NC2CCCCC2)c2ccc(C)cc2)cc1` gave DUSP3 inh 90.2*.
O=C1CC(=O)N(c2ccc(Cl)c(Cl)c2)C(=S)N1 was read as DUSP3 inh 72.6*.
Brc1ccccc1CN1CCN(Cc2ccncc2)CC1 was read as DUSP3 inh 0.7.
`COc1cccc(N2C(=O)CC(N3CCC(C)CC3)C2=O)c1` (stereo unspecified) gave DUSP3 inh -5.4.
COc1ccc(Br)cc1/C=C/C(=O)Nc1cc(C)ccn1 was read as DUSP3 inh -0.1.
`CCOc1cc(/C=N\n2cnnc2)ccc1OCCOCCOc1ccc(C)cc1` gave DUSP3 inh -6.7.
`Cc1ccc(/C=C2\SC(=S)N(CC(C)C)C2=O)o1` gave DUSP3 inh 87.1*.
For CCc1ccc(OCC(=O)Nc2ccccc2C(F)(F)F)cc1 the results were DUSP3 inh 111.8*.
Screening O=C1CC(c2ccccc2)CC2=C1C(c1ccc(F)c(F)c1)Nc1ccccc1N2 (stereo unspecified) returned DUSP3 inh 104.3*.
`Cc1ccc(N2NC(=O)/C(=C/c3ccc(-c4ccc5c(c4)COC5=O)o3)C2=O)cc1C` gave DUSP3 inh 84.9*.
`O=S(=O)(N/N=C/c1cccc(F)c1)c1ccccc1` gave DUSP3 inh -5.0.
CCCCn1c(O)c(C2=c3ccccc3=NC2=O)sc1=S was read as DUSP3 inh -8.3.
`CC(C)NC(=O)C1C(c2ccccc2)=C1c1ccccc1` gave DUSP3 inh 119.5*.
Screening Cc1ccc(N2NC(=O)/C(=C/c3ccc4c(c3)OCO4)C2=O)cc1C returned DUSP3 inh -6.4.
For Cc1cc(/C=C2\C(=O)NC(=S)N(c3cccc(Br)c3)C2=O)c(C)n1C the results were DUSP3 inh -13.4.
O=C(Nc1ccccc1)C1C2/C=C\CCCCC21 (stereo unspecified) was read as DUSP3 inh 100.1*.
For COc1ccc(N=Cc2c(O)n(-c3ccccc3)c(=O)[nH]c2=O)cc1Cl the results were DUSP3 inh -12.8.
Cc1ccsc1/C=C1\SC(=S)N(CC(C)C)C1=O was read as DUSP3 inh 6.6.
Screening COc1ccc(S(=O)(=O)N/N=C/c2ccc3c(c2)OCO3)cc1 returned DUSP3 inh -5.2.
For CCOc1cc(/C=N/n2cnnc2)ccc1OCCOc1cccc(C)c1 the results were DUSP3 inh -3.3.
For Cc1c(C(c2cc(O)c(O)c(Br)c2)c2c(C)n(C)n(-c3ccccc3)c2=O)c(=O)n(-c2ccccc2)n1C the results were DUSP3 inh -0.3.
COc1cccc(N2C(=O)CC(N3CCN(C/C=C/c4ccccc4)CC3)C2=O)c1 (stereo unspecified) was read as DUSP3 inh -8.2.
`Cc1ccc(S(=O)(=O)Nc2cc(C)c(O)c(C)c2)cc1` gave DUSP3 inh 7.3.
`O=C(COc1cccc2ccccc12)NCCO` gave DUSP3 inh -13.9.
For C/C(=N\NC(=O)c1cc(C)[nH]n1)c1ccc(C)cc1 the results were DUSP3 inh -12.1.
For O=C(Nc1ccccc1C(F)(F)F)c1ccc(Cl)cc1Cl the results were DUSP3 inh -20.2.
For Cc1ccc(C(=O)O/N=C(\N)c2ccc(Cl)cc2)cc1[N+](=O)[O-] the results were DUSP3 inh -4.5.
For O=[N+]([O-])c1ccc2c(c1)C1C=CCC1C(c1ccc(Cl)cc1)N2 (stereo unspecified) the results were DUSP3 inh -7.8.
For COc1ccc(N2C(=O)/C(=C/c3ccc(OCC(=O)O)c(Br)c3)C(=O)NC2=S)cc1 the results were DUSP3 inh 58.1.
Screening COc1ccccc1NC(=O)c1c(N)sc2c1CCC2 returned DUSP3 inh -10.8.
`Cc1cc(OCC(=O)Nc2ccc(N3CCOCC3)cc2)ccc1Br` gave DUSP3 inh 6.5.
`COc1cccc(-c2cc(C(=O)Nc3ncccn3)c3ccccc3n2)c1` gave DUSP3 inh 11.0.
O=C(O)C1Nc2ccc3ccccc3c2C2C=CCC12 (stereo unspecified) was read as DUSP3 inh 91.9*.
`COc1ccc(-c2csc(N)c2C(=O)OC(C)C)cc1OC` gave DUSP3 inh -14.7.
Screening C(=N\n1cnnc1)/c1ccc(OCCOc2ccc(C3CCCCC3)cc2)cc1 returned DUSP3 inh 105.7*.
CC(NC(=O)C(=O)NCCN1CCN(C(=O)c2ccco2)CC1)c1ccccc1 (stereo unspecified) was read as DUSP3 inh -7.7.
Screening O=c1nc(/C=C/c2ccc(N3CCCC3)cc2)cc(C(F)(F)F)[nH]1 returned DUSP3 inh 108.0*.
CCCn1c(=O)c(C(=O)NNC(=O)COc2ccccc2)c(O)c2ccccc21 was read as DUSP3 inh -6.0.
Screening O=C1c2cccc3c4ccccc4n(c23)C(=O)C1(O)O returned DUSP3 inh 90.4*.
`CC1(C(=O)NNC(=O)c2ccccc2)CC2C=CC1C2` (stereo unspecified) gave DUSP3 inh 0.9.
`Cc1c(Cl)cccc1N=C1NC(=O)/C(=C/c2cccc(O)c2)S1` gave DUSP3 inh 2.2.
O=C1N=c2ccccc2=C1c1sc(Nc2cccc(O)c2)nc1O was read as DUSP3 inh -0.2.
Screening C/C(=N\N1CCN(Cc2cccc3ccccc23)CC1)c1ccc(O)cc1 returned DUSP3 inh -4.2.
CCc1cc(C)cc(OCCOc2ccc(/C=N/n3cnnc3)cc2)c1 was read as DUSP3 inh 46.4.
For CCOc1ccc(S(=O)(=O)n2cnc3cc([N+](=O)[O-])ccc32)c2ccccc12 the results were DUSP3 inh -7.3.
Cc1ccc(N(CC(=O)NC2CCCC2)S(=O)(=O)c2ccc(F)cc2)cc1 was read as DUSP3 inh -35.2.
COc1ccc(C2/C(=C(/O)c3ccc(C)cc3)C(=O)C(=O)N2CCCCCC(=O)O)cc1 (stereo unspecified) was read as DUSP3 inh 11.3.
Screening COc1cc(/C=C2\C(=O)NN(c3ccc(Cl)c(Cl)c3)C2=O)c([N+](=O)[O-])cc1OC returned DUSP3 inh 6.6.
COc1cccc(-c2cc(C(=O)Nc3nn[nH]n3)c3ccccc3n2)c1 was read as DUSP3 inh -10.9.
Screening O=C1NC(=O)N(c2ccccc2)C(=O)/C1=C\c1ccc(-c2ccc(C(=O)O)cc2)o1 returned DUSP3 inh -19.6.
`COc1ccc(/C=N/c2ncn[nH]2)cc1` gave DUSP3 inh -12.3.
CCOC(=O)C1=NNC(C(=O)c2ccc(OC)cc2)C1c1ccccc1Cl (stereo unspecified) was read as DUSP3 inh 104.7*.
For O=C(COc1ccc(Cl)cc1Br)N/N=C/c1cc(Cl)cc([N+](=O)[O-])c1O the results were DUSP3 inh -6.4.
For Cc1cc2c(cc1C)CN(c1cccc(C(=O)NN)c1)C2 the results were DUSP3 inh 49.1.
COc1cccc(OCCOCCN2CCN(C)CC2)c1 was read as DUSP3 inh 6.8.
O=C(Nc1ccc(Br)cc1)C1C(c2ccccc2)=C1c1ccccc1 was read as DUSP3 inh -10.8.
